GPT2 inhibitor: Primary qHTS assay for inhibitors of Glutamate pyruvate transaminase 2 (GPT2); Recombinant GPT2, coupled pyruvate oxidase/HRP Amplex Red fluorescence; Potency, µM (highest dose often 57.7 µM), most hits filed as inhibitors; 100,000 tested, 0.25% active; AID 1671188, 2021; note: nearly all actives have a fitted effect of over 60% in size
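Inhibition is scored from Amplex Red fluorescence generated when pyruvate oxidase and HRP act on pyruvate released by GPT2. Reactions contain 10ng/uL enzyme, 250uM a-KG and 2mM L-alanine and run 30 min at room temperature.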
NPR1 antag: Natriuretic polypeptide receptor (hNpr1) antagonism - Primary qHTS | HEK293 hNpr1 GloSensor cGMP, ANP-stimulated luminescence | Potency, µM (top dose mostly 46.3 µM), actives largely listed as inhibitors | 76,000 tested, 1.6% active; calls by dose curve; note: nearly all actives have a fitted effect of over 60% in size
Target sequence (P16066 whole entry, looked up): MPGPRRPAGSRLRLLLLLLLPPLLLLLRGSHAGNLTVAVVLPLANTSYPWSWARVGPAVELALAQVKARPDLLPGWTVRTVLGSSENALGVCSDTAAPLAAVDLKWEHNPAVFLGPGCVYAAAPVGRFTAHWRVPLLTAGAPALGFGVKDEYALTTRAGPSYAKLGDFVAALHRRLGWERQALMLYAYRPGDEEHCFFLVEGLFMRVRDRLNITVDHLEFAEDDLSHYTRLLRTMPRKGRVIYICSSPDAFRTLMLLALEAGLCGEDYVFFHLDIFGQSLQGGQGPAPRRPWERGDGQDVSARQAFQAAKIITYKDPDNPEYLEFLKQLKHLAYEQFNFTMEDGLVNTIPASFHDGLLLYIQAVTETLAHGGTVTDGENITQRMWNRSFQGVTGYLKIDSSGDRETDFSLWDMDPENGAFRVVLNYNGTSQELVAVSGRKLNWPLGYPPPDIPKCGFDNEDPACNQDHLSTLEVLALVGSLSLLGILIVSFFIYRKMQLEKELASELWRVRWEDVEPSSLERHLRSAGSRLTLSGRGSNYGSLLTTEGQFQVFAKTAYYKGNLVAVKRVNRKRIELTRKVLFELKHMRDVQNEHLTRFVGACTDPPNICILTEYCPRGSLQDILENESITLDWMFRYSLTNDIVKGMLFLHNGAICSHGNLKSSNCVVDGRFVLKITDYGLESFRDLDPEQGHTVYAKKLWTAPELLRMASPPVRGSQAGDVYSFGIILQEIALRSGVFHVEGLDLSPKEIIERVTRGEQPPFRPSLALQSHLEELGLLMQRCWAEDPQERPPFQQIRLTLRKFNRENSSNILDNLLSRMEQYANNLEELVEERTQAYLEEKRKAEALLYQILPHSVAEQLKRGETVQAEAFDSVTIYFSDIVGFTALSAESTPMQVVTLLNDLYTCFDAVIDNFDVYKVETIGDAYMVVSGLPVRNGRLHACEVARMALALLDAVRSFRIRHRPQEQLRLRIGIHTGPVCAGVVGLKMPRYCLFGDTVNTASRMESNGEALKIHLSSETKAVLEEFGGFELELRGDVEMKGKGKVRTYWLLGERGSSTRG
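Compound pre-incubated 30 min at room temperature on GloSensor-loaded HEK293 cells stably carrying hNpr1 and the pGS-40F cGMP biosensor. Stimulation uses hNppA at 0.1 nM final; luminescence is taken at baseline and 20 min post-agonist.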
3T3 cytotox: Cytotoxic Profiling in NIH 3T3 Cell Line of Diverse Libraries Using Quantitative High-Throughput Screening. NIH 3T3 viability, CellTiter-Glo ATP luminescence, 48-72 h. Potency, µM (doses to about 96.7 µM), hits mostly inhibitors. 94,000 tested, 4.3% active. AID 1345082, 2018; note: nearly all actives have a fitted effect of over 55% in size
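Cytotoxicity was measured by CellTiter-Glo ATP luminescence after 48 or 72 h compound exposure at 37 °C. Mouse NIH 3T3 fibroblasts were seeded at 400 cells/well and dosed by 23 nL pin transfer.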
FLuc inh-1: Firefly luciferase inhibition profiling of diverse chemical library using quantitative high-throughput screening | Potency, µM (series often up to 115 µM), hits mostly inhibitors | Luciferin 4-monooxygenase (Photinus pyralis), P08659 | 76,000 tested, 2.5% active | AID 1347043, 2019 | purified P. pyralis luciferase, luminescence, biochemical; note: nearly all actives have a fitted effect of over 65% in size
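FLuc 10nM, D-luciferin 10uM, ATP 10uM, Mg acetate 10mM, Tris acetate pH 7.5, Tween/BSA; cpd qHTS; enzyme added last; CCD luminescence.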
HEK293 tox: Cytotoxic Profiling in HEK 293 Cell Line of Diverse Libraries Using Quantitative High-Throughput Screening; 94,000 tested, 6.6% active; Potency, µM (doses to about 115 µM), actives largely listed as inhibitors; HEK 293 viability, ATP luminescence (CellTiter-Glo), 48-72 h; AID 1345083, 2018; note: nearly all actives have a fitted effect of over 60% in size
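ATP-coupled CellTiter-Glo luminescence served as viability read-out, recorded 10 min after reagent addition at room temperature. HEK 293 cells, 250 cells/well, had been incubated with pintool-transferred compound for 48 or 72 hr at 37 degree Celsius.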
FLuc SDR -ATP: Firefly luciferase (FLuc-C-HiBiT) SDR gain of signal screen - without ATP | shares compounds with FLuc inh-1 | Purified FLuc-C-HiBiT, Nano-Glo HiBiT luminescence, no ATP | Potency, µM (titrated, usually from 32.7 µM), hits mostly activators | 1,300 tested, 7.8% active; note: nearly all actives have a fitted effect of over 55% in size
FLuc SDR ATP: Firefly luciferase (FLuc-C-HiBiT) SDR gain of signal screen - plus ATP. shares compounds with FLuc inh-1. purified FLuc-C-HiBiT + ATP, HiBiT complementation luminescence. Potency, µM (series often up to 32.7 µM), usual class: activators. 1,300 tested, 8.7% active;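 note: signal reports ligand binding via conformational change of the enzyme rather than luciferase catalysis; nearly all actives have a fitted effect of over 55% in size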
FLuc inh-2: Firefly luciferase (FLuc-C-HiBiT) enzymatic inhibition screen - Functional assay | shares compounds with FLuc inh-1 | 1,300 tested, 42% active | AID 1963320, 2024 | Potency, µM (doses to about 32.7 µM), actives largely listed as inhibitors | purified FLuc-C-HiBiT enzyme, luciferin luminescence; note: nearly all actives have a fitted effect of over 70% in size
Hits are given with their value; . = inactive; ? = inconclusive; / = no result shown; [ ] = remark or other dose. Shown are actives, neighbours in structure and some others; about 10% of the full set was active somewhere. Unless noted, calls come from the whole dose curve; as a rule, active = well fitted curve in the direction sought with a large enough effect; inconclusive = small, poorly fitted or top-dose-only effect, or another doubt; inactive = no such curve, though single readings can be large; an effect the other way counts as inactive or inconclusive.

SMILES	GPT2 inhibitor	NPR1 antag	3T3 cytotox	FLuc inh-1	HEK293 tox	FLuc SDR -ATP	FLuc SDR ATP	FLuc inh-2
Cn1ccc(NC(=O)C2(C)CCCc3cnc(Nc4ccccc4)nc32)n1 (stereo not drawn)	.	.	?	.	?	/	/	/
Oc1c(Br)cc(Br)cc1-c1nc2ccccc2s1	/	/	/	/	/	.	.	?
O=C(NCc1ccccc1Cl)C1CCN(Cc2ccccc2-c2cccnc2)CC1	.	/	?	/	?	/	/	/
Cc1ccc(CN2CCc3c(cc(C(=O)N4CCCN(C)CC4)n3C)C2)cc1	.	.	?	.	?	/	/	/
CN1CCOc2nc(-c3cccc(OC(F)(F)F)c3)ncc2C1=O	.	?	?	3.2µM	?	.	?	?
c1ccc(Nc2cc3c(cn2)CN(CC2CCOC2)CCN3)cc1 (stereo not drawn)	/	/	/	/	/	.	.	?
COc1ccc(-c2nc3c4cnn(-c5ccccc5F)c4ncn3n2)cc1	/	/	/	/	/	.	.	?
CNC(=O)[C@H]1CN(C(=O)Cc2cccs2)[C@]2(C)C(=O)N(CCOC)c3ccccc3[C@H]12	.	/	?	/	?	/	/	/
Cc1ccc(C2Cn3nnc(C(=O)N4CCC(C(=O)Nc5ccccc5)CC4)c3CO2)cc1 (stereo not drawn)	.	.	.	12.6µM	.	.	?	?
Fc1ccc(-c2cc3c(cn2)CN(Cc2ccncc2)CCN3)cc1Cl	.	?	?	1.78µM	56.2µM	.	.	18µM
Cc1ccc(NC(=O)N2CCC(CCNC(=O)c3ccc(F)cc3)CC2)cc1F	.	.	?	10µM	?	.	.	?
CCc1cccc(Nc2nc(-c3ccc(OC)c(OC)c3)no2)c1	.	.	?	?	?	/	/	/
Nc1cccc(-c2ccc(N3CCCCC3)nn2)c1	.	4µM	35µM	0.4µM	35µM	1.6µM	1.2µM	0.56µM
Cc1noc(-c2cccn3c(CNC(=O)c4ccc(C(C)(C)C)cc4)nnc23)n1	.	.	.	7.9µM	?	?	?	9.9µM
CC(=O)N1CCNc2cc(Nc3cccc(N(C)C)c3)ncc2C1	.	.	?	2.8µM	?	.	?	16µM
COc1cccc(C(=O)Nc2ccc(O)c(-c3nc4ccccc4s3)c2)c1	/	/	/	/	/	.	.	.
N#Cc1cccc(-c2c(C(=O)NCc3cccs3)nc3sccn23)c1	.	/	.	/	.	/	/	/
O=C(Nc1ccccc1)N1CC(Oc2ccc(-c3nc(-c4ccccc4)no3)cc2)C1	.	.	.	1.3µM	?	.	.	?
Cc1ccc(-n2ncc3c(N(C)Cc4ccccc4)ncnc32)cc1	/	/	/	/	/	?	?	1.6µM
CCN1C(=O)CCc2cc(NC(=O)c3ccc(C(C)C)cc3)ccc21	.	?	?	3.5µM	?	.	.	?
Cc1ccc(-n2ncc3c(N4CCC(Cc5ccccc5)CC4)ncnc32)cc1	/	/	/	/	/	.	.	.
COc1cc(OC)cc(C(=O)Nc2ccc(-c3nc4ccccc4s3)c(C)c2)c1	/	/	/	/	/	.	.	.
COc1ccc(-c2cc(N3CCCN(C(=O)c4ccccc4OC)CC3)n[nH]2)cc1	?	.	.	.	.	/	/	/
COc1cccc(C(=O)N2CCC(Oc3ccccc3-c3nc(C4CCOCC4)no3)C2)c1 (stereo not drawn)	.	.	?	.	?	/	/	/
O=C(Cc1cccc(Cl)c1)N1CCn2c(nnc2-c2ccccc2)C1	.	.	?	2.8µM	.	.	.	?
SMILES	GPT2 inhibitor	NPR1 antag	3T3 cytotox	FLuc inh-1	HEK293 tox	FLuc SDR -ATP	FLuc SDR ATP	FLuc inh-2
CN(c1ccccc1)c1ccc2ncn(C3CC3)c(=O)c2n1	.	15.8µM	?	1.26µM	?	18µM	7.15µM	5.68µM
Cc1ccc(NC(=O)N2CCC(CCNC(=O)C3CCC3)CC2)cc1F	.	.	.	11µM	.	?	?	?
COc1ccccc1CC(=O)N1CCCc2ncc(C(=O)Nc3ccc(OC)c(OC)c3)cc21	.	.	.	.	?	/	/	/
Cc1nn(-c2ccc(C(C)C)cc2)c(C)c1[C@@H]1C=C[C@@H](NC(=O)COCC(=O)O)C1	.	.	?	35.5µM	.	.	.	?
Cn1nc(C2CC2)n(C2CCN(C(=O)CCCc3ccccc3)CC2)c1=O	.	/	.	/	.	/	/	/
CCOC(=O)c1cccc(NC(=O)CCc2c(C)nc3cc(-c4ccc(Cl)cc4)nn3c2C)c1	/	/	/	/	/	.	?	8.8µM
Cc1ccc2nc(-c3ccc(NC(=O)c4ccc(S(C)(=O)=O)cc4)cc3)sc2c1	/	/	/	/	/	.	.	.
O=C(Nc1ccc(CN2CCOCC2)cc1)c1ccc(-c2cccc(Cl)c2)o1	.	/	/	/	/	/	/	/
O=C(NCc1ccc(F)cc1)[C@@H]1CCCN1c1nccc(Nc2ccccc2Cl)n1	.	/	?	/	?	/	/	/
COCCNC(=O)c1nc2sccn2c1-c1ccncc1	.	/	.	/	.	/	/	/
COCC1CN(Cc2ccccc2F)CC12CCNCC2 (stereo not drawn)	.	.	.	.	.	/	/	/
CN(C)CC1(O)CCCN(Cc2ccc(-c3ccc(Cl)cc3)o2)C1 (stereo not drawn)	.	.	?	.	?	/	/	/
Cc1noc(C)c1-c1cc(-c2ccncc2)cn2cncc12	.	.	?	.	?	/	/	/
COc1ccc(-c2ccc3ncc(Nc4cc(F)cc(N5CCOCC5)c4)n3n2)cc1OC	?	.	17.8µM	8.91µM	?	.	.	?
CN1CCN(c2ccc(-c3cc4c(ccn4C)c(C(=O)NCCc4ccccn4)n3)cc2)CC1	.	.	20µM	0.79µM	35µM	?	?	2.8µM
CN(C)CC1(O)CCC2(CCN(C(=O)CCc3ccccc3)CC2)CC1	.	.	.	.	.	/	/	/
CC(C)(Oc1nn(CC2CC2)c2ccc(CN3CCCC3)cc12)C(=O)NC1CCOCC1	/	/	/	/	/	.	.	.
CCCc1noc(-c2cn(C3CCN(C(=O)c4cc(F)ccc4F)CC3)nn2)n1	.	.	?	.	?	/	/	/
COc1ccc(-c2cc(N3CCN(C(=O)c4ccc(C)nc4)CC3)n[nH]2)cc1	.	.	?	.	?	/	/	/

Screening results deposited in PubChem BioAssay by National Center for Advancing Translational Sciences (NCATS).
